PubChem BioAssay (Tox21)
Inconclusive results are not listed. Active and inactive are the calls of the source. Calls come from the whole dose curve.

Tests used:
[1] = target: Acetylcholinesterase (Homo sapiens) (UniProt P22303); test: Acetylcholinesterase (AChE) small molecule antagonists: colormetric cell-based qHTS assay (AID 1347395); note: nearly all actives have a fitted effect of over 30% in size
In short: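 Colorimetric read-out: DTNB detects thiocholine released when cellular AChE in SH-SY5Y cells hydrolyses acetylthiocholine. Cells attached overnight, received compound for 30 min at 37 C, then substrate mix for 90 min at 37 C.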

[2] = target: Acetylcholinesterase (Homo sapiens) (UniProt P22303); test: Acetylcholinesterase (AChE) small molecule antagonists: enzyme-based qHTS assay (AID 1347397); conditions: Potency: AChE enzyme activity inhibition; outcome: AChE enzyme activity inhibition; note: nearly all actives have a fitted effect of over 55% in size
In short: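 Colorimetric DTNB read-out of thiocholine released from acetylthiocholine by recombinant human AChE (50 mU/mL as dispensed). Compounds were preincubated 30 min at RT before substrate/DTNB addition, with a 10 min RT reaction.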

[3] = target: Acetylcholinesterase (Homo sapiens) (UniProt P22303); test: Acetylcholinesterase (AChE) small molecule antagonists: fluorescence cell-based qHTS assay (AID 1347398); conditions: Potency: AChE activity; outcome: AChE activity; note: nearly all actives have a fitted effect of over 50% in size
In short: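 SH-SY5Y, 2,000 cells/well, attached overnight; cmpd 30 min 37 C; acetylthiocholine/Thiolite Green cocktail 40 min RT; fluorescence Ex/Em 490/520 nm.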

[4] = target: Acetylcholinesterase (Homo sapiens) (UniProt P22303); test: Acetylcholinesterase (AChE) small molecule antagonists: enzyme-based qHTS assay with human liver microsomes (AID 1347399); conditions: Potency: qHTS inhibition; outcome: qHTS inhibition; note: nearly all actives have a fitted effect of over 60% in size
In short: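 Recombinant human AChE (50 mU/mL in the enzyme mix) and human liver microsomes (0.25 mg/mL final) were preincubated with compound and NADPH (0.25 mg/mL final) for 30 min at 37 C. Acetylthiocholine/DTNB was then added; thiocholine was read colorimetrically after 10 min at room temperature.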
% is set by controls: 0 for no effect and ±100 for the full control effect.

Chain of Acetylcholinesterase (Homo sapiens) (P22303 whole entry, looked up): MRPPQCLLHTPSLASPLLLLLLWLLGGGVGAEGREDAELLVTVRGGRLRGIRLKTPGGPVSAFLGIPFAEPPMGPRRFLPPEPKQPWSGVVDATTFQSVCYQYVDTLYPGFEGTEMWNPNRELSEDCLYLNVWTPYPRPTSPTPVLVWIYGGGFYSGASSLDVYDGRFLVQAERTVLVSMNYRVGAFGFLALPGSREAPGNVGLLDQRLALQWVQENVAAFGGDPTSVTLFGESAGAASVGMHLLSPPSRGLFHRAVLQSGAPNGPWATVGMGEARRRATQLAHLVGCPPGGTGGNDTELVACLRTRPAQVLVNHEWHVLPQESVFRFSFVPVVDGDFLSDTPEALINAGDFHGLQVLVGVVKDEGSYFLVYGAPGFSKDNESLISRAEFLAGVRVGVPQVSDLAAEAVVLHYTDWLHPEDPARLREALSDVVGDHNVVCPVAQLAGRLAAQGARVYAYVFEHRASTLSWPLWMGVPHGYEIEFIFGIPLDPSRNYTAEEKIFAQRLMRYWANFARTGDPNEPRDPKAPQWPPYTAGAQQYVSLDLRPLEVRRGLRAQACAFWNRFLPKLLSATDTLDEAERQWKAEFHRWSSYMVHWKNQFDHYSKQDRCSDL

CC(S)C(=O)NCC(=O)O (stereo not given)
inactive: Potency [1] | Potency [2] | Potency [3] | Potency [4]

Cc1ccnc2ccccc12
inactive: Potency [1] | Potency [2] | Potency [3] | Potency [4]

C=C1C[C@@]23CC[C@H]4[C@@](C)(CCC[C@@]4(C)C(=O)O[C@@H]4O[C@H](CO)[C@@H](O)[C@H](O)[C@H]4O)[C@@H]2CC[C@]1(O[C@@H]1O[C@H](CO)[C@@H](O)[C@H](O[C@@H]2O[C@H](CO)[C@@H](O)[C@H](O)[C@H]2O)[C@H]1O[C@@H]1O[C@H](CO)[C@@H](O)[C@H](O)[C@H]1O)C3
inactive: Potency [1] | Potency [2] | Potency [3] | Potency [4]

CCN(CC)C(=O)N1CCN(C)CC1
inactive: Potency [1] | Potency [2] | Potency [3] | Potency [4]

COc1cc(-c2nc(NC(=O)c3cc4cc(C)cc(C)c4n3CC(=O)O)sc2CCC2CCCCC2)c(OC)cc1Cl
inactive: Potency [1] | Potency [2] | Potency [3] | Potency [4]

N=C(N)N1CCc2ccccc2C1
inactive: activity, negative = inhibition [1] 3.08% [at 10.5 µM] | activity change, negative = inhibition [2] 0.139% [at 10.5 µM] | activity change, negative = inhibition [3] -0.69% [at 10.5 µM] | activity change, negative = inhibition [4] 2.85% [at 10.5 µM]

Cc1ccccc1C#N
inactive: Potency [1] | Potency [2] | Potency [3] | Potency [4]

CCCCCCOC(=O)CCCCC
inactive: Potency [1] | Potency [2] | Potency [3] | Potency [4]

Clc1cc(Cl)cc(Cl)c1
inactive: Potency [1] | Potency [2] | Potency [3] | Potency [4]

C=CCN(CC=C)CC=C
inactive: Potency [1] | Potency [2] | Potency [3] | Potency [4]

COC(=O)[C@]1(C)CCC[C@@]2(C)[C@H]1CC=C1C=C(C(C)C)CC[C@@H]12
inactive: Potency [1] | Potency [2] | Potency [3] | Potency [4]

S=c1[nH][nH]c(=S)s1
inactive: Potency [1] | Potency [2] | Potency [3] | Potency [4]

CCCCCCCCC1CCC(=O)O1 (stereo not given)
inactive: Potency [1] | Potency [2] | Potency [3] | Potency [4]

COC(C)=O
inactive: Potency [1] | Potency [2] | Potency [3] | Potency [4]

NS(=O)(=O)c1cc(C2(O)NC(=O)c3ccccc32)ccc1Cl (stereo not given)
inactive: Potency [1] | Potency [2] | Potency [3] | Potency [4]

CCCCOc1ccc(OCCCN2CCOCC2)cc1
inactive: Potency [1] | Potency [2] | Potency [3] | Potency [4]

O=C(NCCO[N+](=O)[O-])c1cccnc1
inactive: Potency [1] | Potency [2] | Potency [3] | Potency [4]

N#Cc1cscn1
inactive: Potency [1] | Potency [2] | Potency [3] | Potency [4]

C=CC(C)(CCC=C(C)C)OC=O (stereo not given)
inactive: Potency [1] | Potency [2] | Potency [3] | Potency [4]

c1ccc(CN(CC2=NCCN2)c2ccccc2)cc1
inactive: Potency [1] | Potency [2] | Potency [3] | Potency [4]

CC(C)OC(=O)C(C)N(C(=O)c1ccccc1)c1ccc(F)c(Cl)c1 (stereo not given)
inactive: Potency [1] | Potency [2] | Potency [3] | Potency [4]

CC(C)(C)c1ccc(-c2ccc(C(C)(C)C)cc2)cc1
inactive: Potency [1] | Potency [2] | Potency [3] | Potency [4]

CC(C)(C)c1ccc(N)cc1
inactive: Potency [1] | Potency [2] | Potency [3] | Potency [4]

COc1ccc2nc(NC(=O)Nc3ccccc3)sc2c1
inactive: Potency [1] | Potency [2] | Potency [3] | Potency [4]

CCCC=O
inactive: Potency [1] | Potency [2] | Potency [3] | Potency [4]

O=S(=O)(c1ccccc1)c1ccc(Cl)cc1
inactive: Potency [1] | Potency [2] | Potency [3] | Potency [4]

CC(C)(C)c1ccc(C=O)cc1
inactive: Potency [1] | Potency [2] | Potency [3] | Potency [4]

N#Cc1c(F)cccc1F
inactive: Potency [1] | Potency [2] | Potency [3] | Potency [4]

O=C(CCOCCOCCOCCOCCC(=O)Nc1c(I)cc(I)c(C(=O)O)c1I)Nc1c(I)cc(I)c(C(=O)O)c1I
inactive: Potency [1] | Potency [2] | Potency [3] | Potency [4]

OCCCS
inactive: Potency [1] | Potency [2] | Potency [3] | Potency [4]

CN(C)C(C)(C)CO
inactive: Potency [1] | Potency [2] | Potency [3] | Potency [4]

CCCC(=O)OC(=O)CCC
inactive: Potency [1] | Potency [2] | Potency [3] | Potency [4]

C/C=C(/C(=C/C)c1ccc(OC(C)=O)cc1)c1ccc(OC(C)=O)cc1
inactive: Potency [1] | Potency [2] | Potency [3] | Potency [4]

O=C(O)Cc1sc(-c2ccccc2)nc1-c1ccc(Cl)cc1
inactive: Potency [1] | Potency [2] | Potency [3] | Potency [4]

CC(C)CCCO
inactive: Potency [1] | Potency [2] | Potency [3] | Potency [4]
